The full ranking holds about 33,000 sequences; the median of “E-score (-0.5 to 0.5)” is about -0.043, and the highest 2% start at about 0.37. Many of the other results were omitted from the sample, so the highest values are more common in it than they were.

This assay addresses T1, Upc2 (UniProt Q12151).
T1 sequence: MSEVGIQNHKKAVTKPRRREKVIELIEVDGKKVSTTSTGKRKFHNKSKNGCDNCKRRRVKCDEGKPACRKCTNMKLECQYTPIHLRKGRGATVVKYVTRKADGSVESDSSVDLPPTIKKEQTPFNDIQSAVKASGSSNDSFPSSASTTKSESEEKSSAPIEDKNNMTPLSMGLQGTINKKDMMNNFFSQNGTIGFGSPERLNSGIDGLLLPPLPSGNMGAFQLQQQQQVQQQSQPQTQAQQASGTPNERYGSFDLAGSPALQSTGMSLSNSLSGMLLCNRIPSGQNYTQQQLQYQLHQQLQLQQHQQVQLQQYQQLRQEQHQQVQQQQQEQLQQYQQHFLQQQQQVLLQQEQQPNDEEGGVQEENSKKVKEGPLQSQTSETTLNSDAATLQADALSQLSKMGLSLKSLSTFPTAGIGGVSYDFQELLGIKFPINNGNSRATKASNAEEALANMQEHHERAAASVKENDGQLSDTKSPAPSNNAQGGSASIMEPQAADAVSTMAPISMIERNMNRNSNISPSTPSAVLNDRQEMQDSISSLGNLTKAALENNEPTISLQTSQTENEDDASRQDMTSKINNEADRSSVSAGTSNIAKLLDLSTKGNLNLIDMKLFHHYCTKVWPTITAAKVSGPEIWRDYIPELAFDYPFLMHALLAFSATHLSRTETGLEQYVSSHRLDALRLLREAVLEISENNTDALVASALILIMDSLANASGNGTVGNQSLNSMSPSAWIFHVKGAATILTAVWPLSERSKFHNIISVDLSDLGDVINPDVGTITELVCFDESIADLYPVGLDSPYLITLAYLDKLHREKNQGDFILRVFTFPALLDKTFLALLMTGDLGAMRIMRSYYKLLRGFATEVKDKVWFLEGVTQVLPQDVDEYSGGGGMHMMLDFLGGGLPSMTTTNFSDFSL
Kind of assay: PBM E-score (8-mer binding enrichment) (E-score (-0.5 to 0.5)); higher = stronger / more preferred TF binding. The following applies: protein concentration: 200 nM; construct: GST-full length. In outline:
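For each ungapped eight-base word taken together with its reverse complement, the Universal PBM Analysis Suite assigned an E-score. Binding data came from GST-tagged yeast transcription factors, applied at about 100-200 nM, on universal all-10-mer Agilent arrays made double-stranded by primer extension. Fluorescent anti-GST marked bound protein, and scans were normalised with masliner.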
For CATACAAG, the “PBM E-score” value is -0.192.

On to GGCCTCTA, for which the “PBM E-score” value is -0.0932. In the case of AGAATAGA, the “PBM E-score” value is -0.17. The same measure for CATGGCTC: -0.0993.

For AGTCGAAG, the “PBM E-score” value is -0.273. In the case of AGCGTAAT, the “PBM E-score” value came out at -0.0565. The same measure for CCGTAAAA: 0.374; for CGAACGCC: 0.0792.

As for CGCGAGAA, the “PBM E-score” value was 0.0746. The same measure for ACACGATC: 0.123; for ACCTAAGA: 0.0242.

As for CGTTAAAA, the “PBM E-score” value is 0.364. In the case of ACATCGTC, the “PBM E-score” value was -0.00985. With AGTCGTGC, the “PBM E-score” value was determined as -0.127. The same measure for AACATACC: 0.16; for ACAGCTAT: -0.0224. AACGGTTC: the “PBM E-score” value was found to be 0.166. The same measure for CTAACCGC: 0.0621; for GGGTACGA: 0.465. On to AAACGACT, for which the “PBM E-score” value was 0.456. Take CATGTACG: the “PBM E-score” value was 0.409. For the sequence CCGTTCGC, the “PBM E-score” value was 0.201.

In the case of CCTACGAA, the “PBM E-score” value is 0.228. As to TAGTACGA, the “PBM E-score” value was 0.401. Take CGCAGCCC: the “PBM E-score” value came out at -0.0774. As to TCTGATCA, the “PBM E-score” value was -0.317.

For the sequence CGTAAAGC, the “PBM E-score” value stood at 0.403.

On to ACTTGTCA, for which the “PBM E-score” value is -0.235. Turning to CAACTTCA, the “PBM E-score” value was -0.0217.

For GCTACTCC, the “PBM E-score” value came out at -0.242. For GGTATGAC, the “PBM E-score” value is -0.204. The same measure for CATATTCA: -0.0449; for GTGGGCTA: -0.128; for ATATACAA: -0.0498. For CTCGTATC, the “PBM E-score” value is 0.473.

For TATACGCA, the “PBM E-score” value came out at 0.449. On to ACCACCTG, for which the “PBM E-score” value was -0.0336. For CTGTACGC, the “PBM E-score” value came out at 0.375.

In the case of GGCTACTA, the “PBM E-score” value is -0.0652. For CAACAAGC, the “PBM E-score” value was -0.163. The same measure for CTCGTTCC: 0.479. With CCTCTATC, the “PBM E-score” value is -0.122. CGTTCAAG: the “PBM E-score” value was found to be 0.407. Consider GCATACCA, for which the “PBM E-score” value came out at 0.00545. Take CCGTACAC: the “PBM E-score” value came to 0.382. In the case of CCTCGTCG it was 0.195; in that of CACTTAAG, -0.0164. On to GACGAGAC, for which the “PBM E-score” value came to 0.0394. The same measure for ATCTCCTG: -0.0597; for GCTACGAA: 0.395. In the case of CCATACGA, the “PBM E-score” value amounted to 0.473.

As to GCGTCGCA, the “PBM E-score” value came to 0.19. Regarding GACGTAAC, the “PBM E-score” value was 0.0258. Take AGCTCCAT: the “PBM E-score” value turned out to be -0.216. Take GGCATAAC: the “PBM E-score” value worked out at -0.0916. AAGACCCT: the “PBM E-score” value is -0.239. For the sequence AGTATACA, the “PBM E-score” value turned out to be 0.149. Turning to GCGTAAAC, the “PBM E-score” value was 0.352. As for GCGTACAC, the “PBM E-score” value is 0.33. With GTTTCGGA, the “PBM E-score” value is 0.219. On to AGCGACGA, for which the “PBM E-score” value is 0.185. Regarding GAAACGAA, the “PBM E-score” value came to 0.41. Turning to AGTACGCC, the “PBM E-score” value was -0.0728. Regarding ACCATACG, the “PBM E-score” value turned out to be 0.399. With AGTTCGTA, the “PBM E-score” value was determined as 0.439. CAGAGATG: the “PBM E-score” value amounted to -0.222.

With TAATGCTA, the “PBM E-score” value came to -0.11.

For AGTATGTA, the “PBM E-score” value stood at 0.0299. In the case of AATTTGTC it was 0.0333.

Consider ACTATCAC, for which the “PBM E-score” value turned out to be 0.0913. As for GAAACAAA, the “PBM E-score” value was found to be 0.0262. In the case of ACCATCTG it was -0.225; in that of GGCTTTTA, -0.157; in that of CGTTCCGA, 0.361. Take ACTCGTCC: the “PBM E-score” value is -0.141.

Turning to TCGTAACA, the “PBM E-score” value came out at 0.404. For the sequence ACCGCTTC, the “PBM E-score” value turned out to be -0.203.

As for ATTGTGCC, the “PBM E-score” value worked out at -0.149.

As for GGCACACA, the “PBM E-score” value worked out at -0.136. Take CTACGAGC: the “PBM E-score” value came to 0.393. For ATACGACG, the “PBM E-score” value was 0.483. In the case of GTATAGAA it was 0.345; in that of CACGACTG, 0.0762; in that of AAGGACAT, 0.0482. As for ACGACGTA, the “PBM E-score” value stood at 0.413. With AGAAGCGG, the “PBM E-score” value was -0.222. In the case of AGTAAAAA, the “PBM E-score” value was -0.0254.

Take CATGTTAA: the “PBM E-score” value is 0.0636.

With AATAACGT, the “PBM E-score” value was 0.133. For ACACGAGG, the “PBM E-score” value was 0.248. With AAAGCAGT, the “PBM E-score” value was -0.125. In the case of GACGTTTA, the “PBM E-score” value is 0.366. In the case of CATTAGCG it was 0.197. Regarding CTGGTATC, the “PBM E-score” value is -0.187. With GACGGTGC, the “PBM E-score” value amounted to 0.0569. On to CTACAATC, for which the “PBM E-score” value is 0.0566.

As to CTACGGTA, the “PBM E-score” value is 0.122. For AGCAATCC, the “PBM E-score” value was -0.121. In the case of ACGAGAAC it was 0.375; in that of ACGTCTTC, 0.0586; in that of CGAGCATA, 0.175. Consider GGTCGTGA, for which the “PBM E-score” value is -0.0444. Regarding TGCAACAA, the “PBM E-score” value was -0.117.

As to GCACGACC, the “PBM E-score” value was -0.2. The same measure for GGTTTAAC: 0.138; for CTAATGTC: -0.171; for AAGATTGA: -0.156. Regarding CCTGTACA, the “PBM E-score” value is -0.0382. On to GGATCGAC, for which the “PBM E-score” value is -0.14. Turning to GTTACGAA, the “PBM E-score” value amounted to 0.409.
